From PubChem BioAssay AID651739 (Broad Institute, 2012)
Hit rate of the full screen: of about 5,600 compounds, about 4,100 (73%) were called active. Roughly 4% stayed inconclusive and do not appear here.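 How the source made its calls: active means mean replicate inhibition above about 95% and at least 55% of replicates individually reaching it (limit read from the data); inconclusive means only one of the two criteria is met; inactive means neither criterion is met.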 The set was probably picked from earlier hits. A selection follows.

Assay: T. cruzi intracellular proliferation inhibitors, confirmation, cell-based, NIH3T3 host, beta-gal parasite, luminescence, cherry-pick (AID 651739)
Conditions: T. cruzi beta-gal in NIH3T3, GalScreen luminescence, 90 h; at 8.35 µM; active compounds read high

inhibition, active:
Cc1ccc(S(=O)(=O)N2C[C@@H](O)COC[C@@H]3O[C@H](CC(=O)NCc4ccc(Cl)c(Cl)c4)CC[C@H]32)cc1 103%
COc1ccc(-c2ccc3c(c2)[C@@H]2[C@@H](CCN2C(=O)Cc2ccccn2)[C@H](CO)N3C)cc1 108%
C[C@@H]1CN([C@H](C)CO)C(=O)c2cc(C#Cc3ccccn3)cnc2O[C@H]1CN(C)Cc1ccccc1 102%
Cc1ccc(S(=O)(=O)Nc2ccc3c(c2)C(=O)N([C@H](C)CO)C[C@H](C)[C@H](CN(C)Cc2ccc(Cl)c(Cl)c2)O3)cc1 102%
C[C@@H]1CCCCO[C@H](CN(C)C(=O)NC2CCCCC2)[C@H](C)CN([C@H](C)CO)C(=O)c2cc(NS(=O)(=O)c3ccc(Cl)cc3)ccc2O1 106%
C[C@@H]1CN([C@H](C)CO)C(=O)Cc2cc(NC(=O)Cc3ccccc3)ccc2O[C@H]1CN(C)Cc1ccc(Oc2ccccc2)cc1 112%
C[C@H]1CN([C@@H](C)CO)C(=O)Cc2cc(NC(=O)Cc3cn(C)c4ccccc34)ccc2O[C@@H]1CN(C)Cc1ccc(C(F)(F)F)cc1 104%
C[C@H]1CCCCO[C@@H](CN(C)C(=O)NC2CCCCC2)[C@@H](C)CN([C@@H](C)CO)C(=O)c2cc(NS(=O)(=O)c3ccc(Cl)cc3)ccc2O1 103%
N#C[C@@H]1[C@@H](c2ccc(/C=C/c3ccccc3)cc2)[C@@H](CO)N1C(=O)C1CC1 108%
CNC[C@H]1OCCCC[C@H](C)Oc2ccc(NC(=O)Nc3c(C)noc3C)cc2C(=O)N([C@H](C)CO)C[C@H]1C 104%
COc1ccc(S(=O)(=O)N(C)C[C@H]2OCCCC[C@H](C)Oc3ccc(NS(=O)(=O)c4ccc(F)cc4)cc3C(=O)N([C@@H](C)CO)C[C@@H]2C)cc1 106%
C[C@H]1CCCCO[C@@H](CN(C)S(=O)(=O)c2cccs2)[C@@H](C)CN([C@@H](C)CO)C(=O)c2cc(NS(=O)(=O)c3ccc(Cl)cc3)ccc2O1 101%
C[C@@H]1CN([C@@H](C)CO)C(=O)Cc2cc(NC(=O)C3CCCCC3)ccc2O[C@@H]1CN(C)Cc1ccc(C(=O)Nc2ccccc2N)cc1 103%
COc1ccc(NC(=O)N2CC[C@@H]3[C@@H](CO)N(C)c4ccc(-c5cccc(F)c5)cc4[C@@H]32)cc1 100%
C[C@@H]1CN([C@H](C)CO)C(=O)c2cc(NS(=O)(=O)c3cccs3)ccc2O[C@@H](C)CCCCO[C@@H]1CN(C)S(=O)(=O)c1ccc(Cl)cc1 101%
O=C(Cc1ccccc1)N1CC[C@H]2[C@H](CO)Nc3ccc(-c4ccccc4F)cc3[C@H]21 103%
O=C(C[C@H]1CC[C@@H]2[C@H](COC[C@H](O)CN2Cc2ccc(Oc3ccccc3)cc2)O1)N1CCN(c2ccccc2)CC1 101%
COc1cccc(S(=O)(=O)N2CCCCN3[C@H](CO)[C@H](c4ccc(C#CC5CC5)cc4)[C@H]3C2)c1 105%
C[C@@H]1CCCCO[C@H](CN(C)C(=O)Nc2ccc(C(F)(F)F)cc2)[C@H](C)CN([C@H](C)CO)C(=O)c2cc(NC(=O)Nc3ccc(C(F)(F)F)cc3)ccc2O1 109%
CCC(=O)N1CCCCN2[C@H](C1)[C@@H](c1ccc(/C=C/c3ccccc3)cc1)[C@@H]2CO 102%
C[C@@H]1CN([C@@H](C)CO)S(=O)(=O)c2ccc(C#Cc3ccc(F)cc3)cc2O[C@H]1CN(C)C(=O)c1ccccn1 108%
O=C(Nc1cccc(F)c1)N1CCCCN2[C@H](CO)[C@H](c3ccc(C#CC4CC4)cc3)[C@@H]2C1 109%
CCCC#Cc1ccc([C@@H]2[C@@H](C#N)N(C(=O)C3CCCC3)[C@@H]2CO)cc1 107%
C/C=C/c1ccc([C@H]2[C@H]3CN(S(=O)(=O)c4ccccc4)CCCCN3[C@H]2CO)cc1 105%

inhibition, inactive:
C[C@H](CO)N1C[C@H](C)[C@H](CN(C)Cc2ccncc2)Oc2cc(-c3ccncc3)ccc2S1(=O)=O 92.9%
C[C@H]1CN([C@@H](C)CO)C(=O)c2cccc(NS(=O)(=O)c3cn(C)cn3)c2O[C@@H]1CN(C)CC1CCCCC1 46.2%
C[C@H](O)C#Cc1ccc([C@@H]2[C@H]3CN(S(=O)(=O)c4ccccc4)CCCCN3[C@H]2CO)cc1 32.8%
C[C@H](CO)N1C[C@H](C)[C@H](CN(C)Cc2ccc(C(F)(F)F)cc2)OCCCC[C@H](C)Oc2ccc(NS(=O)(=O)c3ccc(Cl)cc3)cc2C1=O 91.8%
N#C[C@@H]1[C@@H](c2ccccc2)[C@@H](CO)N1C(=O)Cc1ccccc1 78.3%
O=C(c1ccccc1F)N1C[C@H]2[C@@H](c3ccccc31)[C@@H](CO)N2C(=O)c1ccc(F)cc1 46.6%
CC(=O)N(C)C[C@@H]1[C@@H](c2ccc(-c3ccccc3F)cc2)[C@@H](CO)N1C(C)=O 19.8%
